Screening data: PubChem, National Center for Advancing Translational Sciences (NCATS)
Pf Dd2 inh: blocks in vitro growth of P. falciparum Dd2 | Potency, µM (series often up to 28.9 µM), hits mostly inhibitors | 4.3% of 120,000 active | P. falciparum Dd2 growth, SYBR Green, 72 h; active = well fitted inhibition curve with a large enough effect; also: nearly all actives have a fitted effect of over 65% in size
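Infected erythrocytes (Dd2, 0.3% parasitemia, 2.5% hematocrit final) are added to compound in RPMI-1640/Albumax II medium, grown 72 h at 37C in low oxygen, then lysed with saponin/Triton-X containing SYBR Green and read by fluorescence.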
Numbers stand for hits; - = inactive; [ ] = another dose, or the depositor's remark. Only a selection was taken, and hits are over-represented in it overall.

SMILES	Pf Dd2 inh
O=C(NCCc1ccncc1)C1CN(C(=O)Cc2ccc(F)cc2)CC12CCOCC2 (stereo not drawn)	-
O=C(Cn1c(-c2cccs2)cc2cc(F)ccc21)NCCCN1CCN(c2ccccc2F)CC1	8.9µM
Cc1ccc(-c2nn(-c3cccc(F)c3)cc2CN(C)CCO)o1	7.9µM
CCc1nc2c(c(-c3ccc(Cl)cc3)n1)CCN([S+](=O)([O-])c1c(C)noc1C)CC2	-
CCc1ccc(NC(=O)Cn2c(=O)c(CNc3ccccc3)cc3cc(OC)c(OC)cc32)cc1	-
CCN(CC)c1cc(C)c2cc(NC(=O)c3cccc(F)c3)ccc2n1	-
CCOc1ccc(C(=O)Nc2ccc3ncnc(N4CCCCC4)c3c2)cc1	-
COc1ccc(CNc2cc(Cl)nc3ccnn23)cc1	-
Cc1c(-c2ccc(Br)cc2)c(=O)oc2ccc(OC(=O)N3CCOCC3)cc12	-
CCOc1ccc(Cn2c(CNS(=O)(=O)c3c(C)cc(C)cc3C)nc3cccnc32)cc1	-
C[S+](=O)([O-])N1CCCC(c2nnc3n2CCNC3)C1 (stereo not drawn)	-
CCCCN1C(=O)[C@@H]2C[C@@H](O)CN2C2(CN(Cc3cccnc3)C2)C1=O	-
c1c[nH]c(-c2nc3ncccc3[nH]2)c1	-
CN(C)c1ccc(CNC(=O)C2CCN(c3nc4ccccc4[nH]3)CC2)cc1	-
COc1ccc(CCNC(=O)[C@H]2CCC[C@H]2NC(=O)c2ccncc2)cc1OC	-
CNCC(=O)N1CCCC(c2cc(N3CCOCC3)nc(C)n2)C1 (stereo not drawn)	-
CN(C)C[C@@H]1CN(S(C)(=O)=O)C[C@H]1NC(=O)c1cccn1C	-
COc1ccc(CN2C(=O)O[C@@H]3CN(C(=O)NC4CCCCC4)C[C@@H]32)cc1OC	-
CCN1C(=O)c2ccccc2S(=O)c2ccc(C(=O)NCc3ccc(C)cc3)cc21 (stereo not drawn)	-
Nc1c(C(=O)c2ccc(F)cc2)sc(Nc2ccccc2F)c1S(=O)(=O)c1ccc(Br)cc1	11µM
COc1cccc(CN2CCCn3nc(C)c(-c4cnccc4C)c32)c1	-
CCn1c(C2CCN(C(=O)CCn3nnnc3C)CC2)nn(C)c1=O	-
Clc1cccc(CN2CC[C@H](c3nc4ccccc4[nH]3)C2)c1	-
COc1ccc(-c2cc([C@H]3CN4CC[C@H]3C[C@@H]4CNC(=O)N3CCOCC3)nc(C)n2)cc1OC	-
O=C1NC2(CCN(Cc3ccsc3)CC2)COc2ccccc21	3.16µM
SMILES	Pf Dd2 inh
Cc1nc(-c2ccc(Cl)cc2)n(Cc2ccc(F)cc2)c(=O)c1CCO	-
COc1cc(CNC(=O)C2Cn3cccc3C(=O)N2)cc(OC)c1 (stereo not drawn)	-
CC(C)c1ccc(C(=O)N2CCC(Cc3nc(-c4ccc(F)cc4)no3)CC2)cc1	-
Cc1ccc(Cl)cc1N1CCN(C(=O)c2ccc3c(c2)N(Cc2ccccc2)CCS3)CC1	8.9µM
Cc1cnc(CCNC(=O)c2ccnn2C)n1CC1CC1	-
COc1cccc(-c2[nH]ncc2CN)c1	-
COc1ccc(C(=O)NC2CCN(c3ccc(C)cc3)C2=O)cc1F (stereo not drawn)	-
COc1cccc(CN2CCC3(CC2)COc2ccccc2C(=O)N3)c1	-
O=C1CCC2(CCNCC2)CCN1Cc1ccccc1	-
O=C1CCCCC(C(=O)NCCCN2CCc3ccccc3C2)N1 (stereo not drawn)	-
CCN1CCC(N2CCOC3(COCCN(C(=O)c4ccccc4C)C3)C2)CC1 (stereo not drawn)	-
COc1ccc(CN2CC(Oc3ccccc3C(=O)NC3CC3)C2)cc1OC	-
COc1ccc(C(=O)N2CCc3ccc(C(=O)NCc4cccs4)cc32)cc1	-
COc1ccc(-c2cn3c(n2)sc2cc(C(=O)NC4CCCCCC4)ccc23)cc1	-
CC(=O)N1CCC(C(=O)N2CCCCCCNC(=O)[C@@H]3CCCC[C@@H]32)CC1	-
CCOC(=O)N1CCc2c(sc(NCc3ccc(N(CC)CC)cc3)c2C(=O)Nc2cc(OC)ccc2OC)C1	7.9µM
c1cncc(-c2cc(-c3ccc4cn[nH]c4c3)cn3cncc23)c1	-
COc1ccc(-n2nc(C3CCCN(C(=O)c4cccc(Cl)c4)C3)[nH]c2=O)cc1 (stereo not drawn)	-
COC(=O)CNC(=O)c1nc(C(C)(C)C)c2ccccn12	-
CCNC(=O)N1CCCCCC1c1nc(C2CC2)no1 (stereo not drawn)	-
Cc1ccc(C(=O)N2CCC(N3CCNC3=O)CC2)cc1	-
Cc1nnc(SCC(=O)Nc2ccc(N(C)C)cc2)[nH]c1=O	11µM
Cc1cc(C(=O)N2CCC3(CC2)NCCc2c3[nH]c3ccccc23)nn1C	-
O=C(CCc1ccccc1)N1CCCc2ncc(C(=O)N3CCCC[C@@H]3Cc3ccccc3)cc21	-
Cc1ccc(-c2noc([C@@H]3CCCN3C(=O)CCCc3ccccc3)n2)cc1	11.2µM
